Hit rate of the full screen: of about 3,200 compounds, about 300 (9.4%) showed activity. What follows is part of a selection rich in actives, with near analogues and random picks from the rest.
System: A673/TR/shEF
Test: cell viability (LOESS-normalised, relative to median of negative controls) (log2 ratio); higher = more viable cells (less compound effect), active = hit call of the paper (over 3 MAD below the median)
Conditions: treatment time: 72 h
Procedure, shortened: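 A673/TR/shEF Ewing sarcoma cells were plated at 1,500 per well in 384-well plates and cultured with or without doxycycline, added 24 h before compounds, to induce EWS-FLI1 shRNA knockdown. Library compounds at two or more concentrations, alongside DMSO controls, were applied for three days. Cell viability was measured by CellTiter-Glo luminescence on an Envision reader. Readings were LOESS-corrected per plate, divided by the median of negative controls and log2-transformed, and hits were wells lying at least three median absolute deviations from the median of all screened wells.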

[1] = 0.25 µM, library screen: screen1, EWS-FLI1 expression: high (no doxycycline)
[2] = 0.25 µM, library screen: screen1, EWS-FLI1 expression: low (doxycycline-induced shRNA knockdown)
[3] = 2.5 µM, library screen: screen1, EWS-FLI1 expression: high (no doxycycline)
[4] = 2.5 µM, library screen: screen1, EWS-FLI1 expression: low (doxycycline-induced shRNA knockdown)
[5] = 0.25 µM, library screen: screen2, EWS-FLI1 expression: high (no doxycycline)
[6] = 0.25 µM, library screen: screen2, EWS-FLI1 expression: low (doxycycline-induced shRNA knockdown)
[7] = 2.5 µM, library screen: screen2, EWS-FLI1 expression: high (no doxycycline)
[8] = 2.5 µM, library screen: screen2, EWS-FLI1 expression: low (doxycycline-induced shRNA knockdown)
[9] = 0.025 µM, library screen: screen1, EWS-FLI1 expression: high (no doxycycline)
[10] = 0.025 µM, library screen: screen1, EWS-FLI1 expression: low (doxycycline-induced shRNA knockdown)
[11] = 25 µM, library screen: screen1, EWS-FLI1 expression: high (no doxycycline)
[12] = 25 µM, library screen: screen1, EWS-FLI1 expression: low (doxycycline-induced shRNA knockdown)
[13] = 0.103 µM, library screen: screen3, EWS-FLI1 expression: high (no doxycycline)
[14] = 0.103 µM, library screen: screen3, EWS-FLI1 expression: low (doxycycline-induced shRNA knockdown)
[15] = 0.308 µM, library screen: screen3, EWS-FLI1 expression: high (no doxycycline)
[16] = 0.308 µM, library screen: screen3, EWS-FLI1 expression: low (doxycycline-induced shRNA knockdown)
[17] = 0.926 µM, library screen: screen3, EWS-FLI1 expression: high (no doxycycline)
[18] = 0.926 µM, library screen: screen3, EWS-FLI1 expression: low (doxycycline-induced shRNA knockdown)
[19] = 2.8 µM, library screen: screen3, EWS-FLI1 expression: high (no doxycycline)
[20] = 2.8 µM, library screen: screen3, EWS-FLI1 expression: low (doxycycline-induced shRNA knockdown)
[21] = 8.3 µM, library screen: screen3, EWS-FLI1 expression: high (no doxycycline)
[22] = 8.3 µM, library screen: screen3, EWS-FLI1 expression: low (doxycycline-induced shRNA knockdown)
[23] = 25 µM, library screen: screen3, EWS-FLI1 expression: high (no doxycycline)
[24] = 25 µM, library screen: screen3, EWS-FLI1 expression: low (doxycycline-induced shRNA knockdown)

Measured: cell viability (log2)

O=C1C=C(O)c2ccccc2C1=O
inactive: [1] 0.0525 | [2] -0.00535 | [3] 0.0828 | [4] 0.181

CCCCCCCCCCCCCCCCCC(=O)OC(CC(=O)O)C[N+](C)(C)C (centres undefined)
inactive: [1] 0.12 | [2] -0.0279 | [5] 0.206 | [6] 0.0207 | [3] 0.187 | [4] 0.0146 | [7] 0.154 | [8] 0.133

CCCCCCCCCCCCCCCC(=O)O[C@H](CC(=O)[O-])C[N+](C)(C)C
inactive: [9] 0.0342 | [10] 0.0241 | [1] 0.194 | [2] 0.0339 | [3] 0.0599 | [4] -0.023
active: [11] -0.454 | [12] -0.672

CCCCCCCCCCCCCCCC(=O)OC(CC(=O)[O-])C[N+](C)(C)C (centres undefined)
inactive: [5] 0.153 | [6] 0.133 | [7] 0.18 | [8] 0.0929

NC(=Nc1nc2ccccc2o1)NC(=O)c1sc2ccccc2c1Cl
inactive: [1] 0.078 | [2] 0.000721 | [3] 0.0829 | [4] -0.0453

O=C1c2ccccc2-c2n[nH]c3cccc1c23
active: [11] -0.11
inactive: [9] 0.132 | [10] 0.0656 | [1] 0.181 | [2] -0.0312 | [3] -0.0168 | [4] 0.228 | [12] 0.104

COC1=C(OC)C(=O)c2ccccc2C1=O
inactive: [5] 0.153 | [6] 0.0608 | [7] 0.12 | [8] 0.0758

CCC(C)CCCCC(=O)NC(CCNCS(=O)(=O)O)C(=O)NC(C(=O)NC(CCNCS(=O)(=O)O)C(=O)NC1CCNC(=O)C(C(C)O)NC(=O)C(CCNCS(=O)(=O)O)NC(=O)C(CCNCS(=O)(=O)O)NC(=O)C(CC(C)C)NC(=O)C(CC(C)C)NC(=O)C(CCNCS(=O)(=O)O)NC1=O)C(C)O (centres undefined)
inactive: [1] 0.117 | [2] 0.0486 | [3] 0.103 | [4] -0.0146

CC(C)(O)CC[C@@H](O)[C@@](C)(O)[C@H]1CC[C@@]2(O)C3=CC(=O)[C@@H]4C[C@@H](O)[C@@H](O)C[C@]4(C)[C@H]3CC[C@]12C
inactive: [1] 0.0407 | [2] 0.101 | [3] 0.0783 | [4] 0.0234

C=C1C(CCl)(CCl)C2(Cl)C(Cl)C(Cl)C1(Cl)C2(Cl)Cl (centres undefined)
inactive: [1] 0.0656 | [2] 0.021 | [3] 0.0692 | [4] 0.132

COC(=O)[C@@H]1OC(=O)C2OC23[C@@]1(C)CCC1[C@@]2(C)CCC(=O)C(C)(C)C2C[C@@H](OC(C)=O)[C@]13C (some centres undefined)
inactive: [1] 0.0302 | [2] 0.00682 | [3] 0.123 | [4] 0.0574

COc1cc(/C=C/C(=O)O)ccc1O
inactive: [1] 0.0581 | [2] -0.0401 | [3] 0.12 | [4] -0.00647

COC(=O)/C=C/c1cc(O)ccc1O
inactive: [9] 0.177 | [10] 0.0349 | [1] 0.18 | [2] 0.0134 | [5] 0.108 | [6] 0.184 | [4] -0.137 | [7] 0.0473 | [8] 0.11
active: [3] -0.379 | [11] -0.809 | [12] -0.511

O=C(/C=C/c1ccc(O)cc1O)c1ccccc1
inactive: [1] 0.0477 | [2] 0.0515 | [3] 0.136 | [4] 0.0296

CC(=O)O[C@@H]1CC[C@@]2(C)[C@H](CC[C@@H]3[C@@H]2C[C@H](OC(C)=O)[C@]2(C)[C@@H](C(C)=O)CC[C@@H]32)C1
inactive: [1] 0.135 | [2] 0.117 | [3] 0.0696 | [4] 0.102

CC(C1OC(C)(C)C(O)C1O)[C@@H]1CC[C@]2(C)C3=CCC4C(C)(C)C(=O)CC[C@]4(C)C3CC[C@@]12C (some centres undefined)
inactive: [1] 0.062 | [2] 0.126 | [3] 0.148 | [4] 0.137

c1ccc(C2CN3CCSC3=N2)cc1 (centres undefined)
active: [3] -0.215 | [11] -0.261
inactive: [9] 0.0711 | [10] 0.0575 | [1] 0.0459 | [2] 0.00911 | [5] 0.102 | [6] 0.0185 | [4] 0.107 | [7] 0.166 | [8] 0.00181 | [12] 0.0697

c1ccc([C@H]2CN3CCSC3=N2)cc1
inactive: [9] 0.0743 | [10] 0.0216 | [13] 0.103 | [14] 0.000516 | [1] 0.0991 | [2] 0.0737 | [5] 0.069 | [6] 0.0838 | [15] 0.127 | [16] 0.0938 | [17] 0.0997 | [18] 0.0447 | [4] 0.0839 | [7] 0.126 | [8] 0.0627 | [19] 0.136 | [20] 0.0913 | [21] 0.12 | [22] 0.085 | [12] -0.0899 | [23] 0.0427 | [24] 0.11
active: [3] -0.0948 | [11] -0.295

Brc1ccc([C@H]2CN3CCSC3=N2)cc1
active: [3] -0.357 | [11] -0.468 | [12] -0.309
inactive: [9] 0.216 | [10] 0.000942 | [1] 0.234 | [2] 0.105 | [5] -0.0213 | [6] 0.123 | [4] -0.0691 | [7] 0.117 | [8] 0.109

CC(=O)O[C@@H]1C=C[C@@]2(C)C(C[C@@H](OC(C)=O)[C@@]3(C)C4=CC(=O)O[C@@H](c5ccoc5)[C@]4(C)CCC23)C1(C)C (some centres undefined)
inactive: [1] 0.0555 | [2] 0.12 | [3] 0.1 | [4] 0.125

CC(=O)O[C@@H]1CC[C@@]2(C)C(=CC=C3[C@@H]4CC[C@H]([C@H](C)/C=C/[C@H](C)C(C)C)[C@@]4(C)CC[C@@H]32)C1
inactive: [1] 0.0486 | [2] 0.129 | [3] 0.176 | [4] 0.156

[Cl][Pt+2][Cl].[NH2-].[NH2-]
inactive: 0.025 µM, library screen: screen2, EWS-FLI1 expression: high (no doxycycline) 0.0701 | 0.025 µM, library screen: screen2, EWS-FLI1 expression: low (doxycycline-induced shRNA knockdown) 0.092 | [13] 0.0436 | [14] 0.101 | [1] 0.0699 | [2] 0.0806 | [5] 0.126 | [6] 0.0568 | [15] 0.119 | [16] 0.0647 | [17] 0.132 | [18] 0.00232 | [3] 0.0557 | [4] 0.0761 | [7] 0.062 | [8] 0.0651 | [19] 0.0695 | [20] 0.05 | [21] 0.0685 | [22] 0.0664 | 25 µM, library screen: screen2, EWS-FLI1 expression: high (no doxycycline) 0.079 | 25 µM, library screen: screen2, EWS-FLI1 expression: low (doxycycline-induced shRNA knockdown) 0.0718 | [23] 0.135 | [24] 0.0626

CC(C)CCC[C@@H](C)[C@H]1CC[C@H]2[C@@H]3CC[C@H]4C[C@@H](O)CC[C@]4(C)[C@H]3CC[C@]12C
inactive: [1] 0.0663 | [2] 0.113 | [3] 0.0848 | [4] 0.113

COC(=O)c1c(Cl)c(Cl)c(C(=O)OC)c(Cl)c1Cl
inactive: [1] 0.0653 | [2] 0.0707 | [3] 0.0863 | [4] 0.122

CC1(C)C(=O)C=C[C@@]2(C)C1CC(=O)[C@@]1(C)C3=CC(=O)O[C@@H](c4ccoc4)[C@]3(C)CCC12 (some centres undefined)
inactive: [1] 0.0432 | [2] 0.0348 | [3] 0.201 | [4] 0.163

CCOC([O-])=Nc1c[n+](N2CCOCC2)no1
inactive: [1] 0.0951 | [2] 0.0303 | [5] 0.227 | [6] 0.0663 | [3] 0.0784 | [4] 0.0384 | [7] 0.102 | [8] 0.116

CC1(C)O[C@H]2[C@H](O)C[C@](O)(C(N)=O)C[C@H]2O1
inactive: [1] -0.0199 | [2] -0.00566 | [3] 0.076 | [4] 0.0924

Oc1ccc2c(c1)OC[C@]1(O)Cc3cc(O)c(O)cc3[C@H]21
inactive: [1] 0.113 | [2] 0.129 | [3] 0.0951 | [4] 0.187

NC(C(=O)O)C(O)C(O)C(O)CO (centres undefined)
inactive: [1] 0.0607 | [2] 0.059 | [3] 0.025 | [4] 0.121

COc1ccccc1NC(=O)C1=C(C)NC(=O)NC1c1ccc(Cl)cc1 (centres undefined)
inactive: [1] 0.0563 | [2] 0.0447 | [3] 0.0428 | [4] 0.00886

O=C(CSc1nnc(Cc2ccccc2)o1)c1ccc(Cl)cc1
inactive: [1] 0.0547 | [2] 0.0748 | [3] 0.133 | [4] -0.101

C[C@H]1CC[C@@H](C(C)(C)O)CC2=C1CC[C@@H]2C
inactive: [1] -0.0585 | [2] 0.0603 | [3] 0.0212 | [4] 0.083

C[C@@H](Oc1cc(-c2cnn(C3CCNCC3)c2)cnc1N)c1c(Cl)ccc(F)c1Cl
inactive: [13] 0.0466 | [14] 0.078 | [15] 0.0248 | [16] 0.0309 | [17] 0.0194 | [18] 0.0561 | [19] -0.012 | [20] 0.0202 | [22] 0.0761 | [24] -0.0839
active: [21] -0.189 | [23] -1.08

COC(=O)C1=C(C)N=c2sc(=Cc3cccs3)c(=O)n2C1c1ccc(OC)cc1 (centres undefined)
inactive: [1] 0.0442 | [2] 0.034 | [3] 0.0701 | [4] 0.111

Reference: the supplement of paper PMC6089552
